# Compounds with a hit are over-represented: about 3.5% of the library has one in this group of screens.
# FBW7 act: FBW7 E3 ligase activators, primary screen, biochemical, AlphaScreen, human. AlphaScreen FBW7–phospho-cyclin E peptide binding, activator screen. normalized activity (activation), % at 26.1 µM. F-box/WD repeat-containing protein 7 (Homo sapiens), Q969H0. 650,000 tested, 0.13% active; in the data active means normalized activity above about 1.9%;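 further: purified mutant Fbw7 with reduced substrate affinity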
# Target sequence (Q969H0 whole entry, looked up): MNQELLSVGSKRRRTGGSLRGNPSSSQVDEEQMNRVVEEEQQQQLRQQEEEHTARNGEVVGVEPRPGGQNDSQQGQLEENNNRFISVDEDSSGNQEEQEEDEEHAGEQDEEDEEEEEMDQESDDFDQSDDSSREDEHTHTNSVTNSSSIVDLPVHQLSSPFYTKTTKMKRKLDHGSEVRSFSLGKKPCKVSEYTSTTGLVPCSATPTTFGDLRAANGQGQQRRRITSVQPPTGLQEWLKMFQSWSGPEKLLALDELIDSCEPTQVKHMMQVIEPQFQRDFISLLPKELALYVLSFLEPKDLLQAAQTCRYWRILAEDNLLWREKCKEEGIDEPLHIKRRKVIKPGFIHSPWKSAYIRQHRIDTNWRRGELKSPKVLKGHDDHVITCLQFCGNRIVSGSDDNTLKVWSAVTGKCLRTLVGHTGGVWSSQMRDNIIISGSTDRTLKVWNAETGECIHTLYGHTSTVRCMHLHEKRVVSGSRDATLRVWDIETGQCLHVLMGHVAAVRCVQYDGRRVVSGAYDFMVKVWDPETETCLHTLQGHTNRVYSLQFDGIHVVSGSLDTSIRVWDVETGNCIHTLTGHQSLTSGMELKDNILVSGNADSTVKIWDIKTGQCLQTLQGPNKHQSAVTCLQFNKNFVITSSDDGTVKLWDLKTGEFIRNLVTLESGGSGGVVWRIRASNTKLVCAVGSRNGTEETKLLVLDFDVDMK
# GPR151 ag: activators of human GPR151, primary screen, cell-based, PathHunter beta-arrestin, luminescence. PathHunter beta-arrestin GPR151 cells. activation, % at 11.2 µM. 650,000 tested, 1% active. AID 1508602, 2020; in the data active means activation above about 4.9%;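 further: 0% = median of compound wells and 100% = cells with positive control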
# MITF primary: MITF inhibitors, primary screen, biochemical, AlphaScreen, human; inhibition, % at 2.6 µM; 650,000 tested, 0.91% active; Microphthalmia-associated transcription factor (Homo sapiens), O75030; AlphaScreen MITF homodimerization, bead proximity signal; in the data active means inhibition above about 50%;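 further: 0% = vehicle wells with protein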
# TEAD-YAP block: TEAD-YAP interaction inhibition, primary screen, TEAD-YAP interaction inhibitor project, luminescence, HEK-TIYL cells; TEAD-Gal4/YAP UAS-luciferase luminescence; inhibition, % at 9.12 µM; 640,000 tested, 1.4% active; AID 1259422, 2018; in the data active means inhibition above about 32%;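 further: 0% = median of test compound wells and 100% = reference inhibitor wells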
# * hit, by the source's call.
SMILES,FBW7 act,GPR151 ag,MITF primary,TEAD-YAP block
Cc1cnc(Nc2ccc(C(F)(F)F)cc2)nc1NCc1cccc(C(F)(F)F)c1,0,-2,-22,11
Cc1nn(CCO)c(C)c1Sc1ccccc1N=Cc1ccc([N+](=O)[O-])cc1,0,-1,-1,2
Cc1ccc(S(=O)(=O)N2CCCC2CNC(=O)C(=O)NCCO)cc1 (stereo not given),0,2,4,5
CCOC(=O)C1=C(C)N=c2s/c(=C\c3cc(I)c(O)c(OCC)c3)c(=O)n2C1c1cccs1 (stereo not given),0,0,-5,0
O=C(CN1C(=O)COc2ccccc21)N1CCN(C(c2ccccc2)c2ccccc2)CC1,0,-1,7,14
CCOCC(=O)Nc1ccc(-c2cn3c(C)csc3n2)cc1,0,0,-6,51*
C=CCN1C(=O)C(=O)c2cccc(C)c21,0,-1,13,3
COc1ccc(Br)cc1/C=N/Nc1nnc2c(n1)[nH]c1ccccc12,2.1*,0,19,-4
CCC(C)C(NS(=O)(=O)c1cccc(C(F)(F)F)c1)C(N)=O (stereo not given),0,1,6,2
O=C(/C=C/Nc1ccccc1O)c1ccco1,0,0,5,-49
COc1ccccc1/C=C/C(=O)Nc1ccc2[nH]ncc2c1,0,0,-5,35*
CC1=CC2CC1C1C(=O)N(c3ccccc3OC(C)C(=O)c3ccccc3)C(=O)C21 (stereo not given),0,2,2,4
CCOCCCNC(=O)c1ccc2c(c1)N=C(CC)c1ccccc1S2,0,0,8,58*
COc1ccc(/C=N/NC(=O)c2cn(C)c3ccccc23)cc1O,0,0,6,33*
Cc1cc(-c2cnc(C)nc2C2CCCN(Cc3ccncc3)C2)on1 (stereo not given),0,0,36,-13
CCCOc1ccc(NC(=O)CC2C(=O)N(c3ccc(C(=O)OCC)cc3)C(=S)N2CCC23CC4CC(CC(C4)C2)C3)cc1 (stereo not given),0,2,-8,8
N#Cc1ccccc1NC(=O)CSc1nc2cc3ccccc3cc2[nH]1,0,0,5,-3
O=C(Nc1ccc2c(c1)OCCO2)c1ccc([N+](=O)[O-])cc1Cl,0,0,8,2
Cc1noc(C)c1-c1ccc(C(=O)NCc2ccccc2)s1,0,0,-1,-14
CN1CCN(c2ncn(-c3ccc(Nc4nccc(-c5cc(C#N)cc(N6CCCC(O)C6)c5)n4)cc3)n2)CC1 (stereo not given),0,1,-11,62*
CCOCCOC(=O)c1[nH]c2c(c1C)C(=O)CC(c1cc(OC)c(OC)c(OC)c1)C2 (stereo not given),0,2,-3,42*
CC(C)(C)c1ccc(-c2nc3cc(NC(=O)c4ccc(Br)o4)ccc3o2)cc1,0,0,-10,37*
N#C/C(=C\c1ccc2c(c1)OCO2)C(=O)NC1CCCCCC1,1,0,18,4
COc1ccc(OC)c(NC(=O)c2cc3nc(-c4ccc(C)cc4)cc(C(F)(F)F)n3n2)c1,0,0,-4,5
O=S(=O)(NN=C1CCCCC1)c1ccccc1,0,-2,-5,-5
SMILES,FBW7 act,GPR151 ag,MITF primary,TEAD-YAP block
Cc1nc2c(C)cccn2c1C(=O)NCc1ccc2c(c1)OCO2,0,-1,-11,34*
COc1ccccc1C1CC(c2ccc(C(C)C)cc2)Nc2nnnn21 (stereo not given),0,-1,3,-4
O=c1c(-c2ccc(Cl)cc2)c(N2CCN(c3ccccc3)CC2)c1=O,0,3,1,60*
Cc1cc(C(=O)COC(=O)c2ccccc2)c(C)n1-c1ccc2c(c1)OCO2,0,-1,14,6
CC(C)(C)c1csc(NC(=O)c2cc([N+](=O)[O-])cc([N+](=O)[O-])c2)n1,0,-1,-11,8
CCOc1cc(/C=N/NC(=O)Cn2c(-c3nonc3N)nc3ccccc32)ccc1O,0,0,6,46*
CCN1C(=O)NC(=O)/C(=C\c2cc(C)n(-c3ccc(O)cc3)c2C)C1=O,-1,1,9,-3
Cc1cc(/C=N/Nc2nc(N)ncc2[N+](=O)[O-])c(C)n1-c1ccccc1F,0,-7,14,63*
CCC(C)C(=O)NCc1nnc2n1CCN(Cc1cccc(Oc3ccccc3)c1)CC2 (stereo not given),0,-1,13,17
CS(=O)(=O)Nc1cccc(-c2cnc3c(Nc4ccc5[nH]ccc5c4)nccn23)c1,0,-1,18,90*
COC(=O)C1=NN(c2ccc(C)cc2)C2C(=O)N(c3ccc(Br)cc3)C(=O)C12 (stereo not given),1,0,2,1
O=C(Cc1ccccc1)N/N=C/c1ccccn1,0,-1,2,-17
COc1ccc(OS(=O)(=O)c2cc(OC)ccc2OC)cc1,0,-1,-2,50*
O=C(O)c1cc(NC(=O)c2ccc(Cl)cc2Cl)cc(C(=O)O)c1,0,4,0,13
COc1ccc(CCNc2ncnc3c2nc(-c2ccc(N4CCOCC4)nc2)n3C(C)C)cc1,0,1,-2,59*
COc1cc(CN2CCN(C(=O)c3cccc(OC)c3OC)CC2)cc(OC)c1O,0,0,39,1
O=C(Cc1cccc2ccccc12)N/N=C/c1cc(I)ccc1O,0,-1,8,6
CC(CCCC(C)(C)O)NC(=O)c1cc(COc2ccc3ncccc3c2)on1 (stereo not given),0,5,11,33*
CCCCOc1ccc(C(=O)Nc2cccc(O)c2)cc1,0,-3,-2,82*
CCOC(=O)C(C)Oc1ccc2cc(-c3ccc(OC)c(OC)c3)c(=O)oc2c1 (stereo not given),2.3*,-8,-12,7
CC(C)n1c(NCc2cccnc2)nc2c(Nc3ccccc3)ncnc21,0,-6,8,53*
COc1cc(OC)c(OC)cc1/C=N\NC(=O)c1cc(O)c(O)c(O)c1,0,1,66*,-2
COc1ccccc1NC(=O)c1oc2ccc3c(c2c1C)C(=O)CC(C)(C)O3,0,0,-7,33*
CC(C)C(=O)Nc1ccc(-c2nc3cccnc3s2)cc1,0,-5,12,87*
Nc1[nH]ncc1-c1ccc(NC(=O)C2COc3ccc(F)cc3C2)cc1 (stereo not given),0,-1,3,47*
N[C@@H](Cc1ccc(Cl)cc1)c1nc2ccc(-c3cn[nH]c3)cc2c(=O)[nH]1,-1,-1,13,86*
CCCOC(=O)c1ccc(NC(=O)Cn2cnc3c2c(=O)n(C)c(=O)n3C)cc1,0,2,12,4
CCn1cc(C(=O)NC2(c3cccc(OC)c3)CCCC2)cn1,1,0,-1,14
Cc1cc(Nc2ccc(N3CCOCC3)cc2)nc(Nc2ccc3ncccc3c2)n1,0,1,-1,57*
COC(=O)C1=C(C)Nc2ncnn2C1c1ccc(OC)c(Br)c1 (stereo not given),0,1,2,32*

# Screening data (PubChem)
